In PubChem BioAssay (NCI):
This is part of a sample that, as a whole, favours compounds with a hit. Of some 79,000 tested, about 15% had one in any assay. The source made the active and inactive calls. No stated cut-off is given here; in the data, active means growth inhibition above about 70%; inactive means the rest.

Tests used:
[1] = NCI Yeast Anticancer Drug Screen. Data for the rad52 strain (AID 147);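 further: 0% = growth of vehicle-treated control cultures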; conditions: S. cerevisiae rad52 mutant growth inhibition, hits give high values
How it was run: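 Compounds are applied to a genetically defined yeast strain lacking normal DNA damage repair, and inhibition of growth is expressed relative to cultures given vehicle only.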

[2] = NCI Yeast Anticancer Drug Screen. Data for the rad50EPP+ strain (AID 151);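 further: 0% = growth of vehicle-treated control cultures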; conditions: S. cerevisiae rad50 mutant strain, hits give high values
How it was run: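 Compounds were applied to the rad50EPP+ yeast strain, which bears a defined DNA repair alteration, and growth inhibition was determined relative to vehicle-treated cultures.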

[3] = NCI Yeast Anticancer Drug Screen. Data for the mgt1 strain (AID 153); conditions: S. cerevisiae mgt1 mutant growth inhibition, hits give high values
How it was run: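 Strain: mgt1 yeast, one of a set carrying defined DNA damage repair or cell cycle control alterations. Compound-treated growth compared with vehicle.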

[4] = NCI Yeast Anticancer Drug Screen. Data for the rad50 strain (AID 155);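 further: 0% = growth of vehicle-only cultures of the same strain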; conditions: S. cerevisiae rad50 strain growth inhibition, hits give high values
How it was run: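 Growth of the mutant yeast was measured after compound exposure and referenced to vehicle-treated cultures.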

[5] = NCI Yeast Anticancer Drug Screen. Data for the mec2-1 strain (AID 157); conditions: S. cerevisiae mec2-1 strain, hits give high values
How it was run: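 Strain: mec2-1 (DNA repair/cell cycle alteration). Compound exposure, then growth measured; inhibition expressed relative to vehicle.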

[6] = NCI Yeast Anticancer Drug Screen. Data for the rad14 strain (AID 159);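 further: 0% = growth of vehicle-treated control cultures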; conditions: S. cerevisiae rad14 strain growth inhibition, hits give high values
How it was run: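 Here, inhibition of yeast growth was measured after compound exposure, using a strain with a genetic defect in DNA damage repair and vehicle-treated cultures as the reference.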

[7] = NCI Yeast Anticancer Drug Screen. Data for the sgs1 mgt1 strain (AID 161);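 further: 0% = growth of cultures given vehicle only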; conditions: S. cerevisiae sgs1 mgt1 strain, hits give high values
How it was run: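 Genetically altered yeast, compound exposure, growth inhibition relative to vehicle.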

[8] = NCI Yeast Anticancer Drug Screen. Data for the CLN2oe strain (AID 163);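 further: 0% = growth of vehicle-only control cultures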; conditions: S. cerevisiae CLN2oe strain, hits give high values
How it was run: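 Growth of a genetically modified yeast strain is measured after compound exposure and compared with cultures given vehicle alone.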

[9] = NCI Yeast Anticancer Drug Screen. Data for the cln2 rad14 strain (AID 165);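 further: 0% = growth equal to vehicle treated cultures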; conditions: S. cerevisiae cln2 rad14 strain, hits give high values
How it was run: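 Compounds are applied to the cln2 rad14 yeast strain, and growth is then compared with that of vehicle-treated cultures to give inhibition.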

[10] = NCI Yeast Anticancer Drug Screen. Data for the bub3 strain (AID 167); conditions: S. cerevisiae bub3 mutant strain, hits give high values
How it was run: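 Whole-cell yeast assay. The mutant strain was incubated with compounds, and growth inhibition was determined by comparison with vehicle-treated cells.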

[11] = NCI Yeast Anticancer Drug Screen. Data for the wt2 strain (AID 169);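 further: 0% = growth of vehicle-treated yeast cultures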; conditions: S. cerevisiae wt2 strain growth inhibition, hits give high values
How it was run: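 This strain belongs to a panel of yeast strains with defined genetic alterations in DNA damage repair or cell cycle control. Compounds are applied, and growth inhibition is measured against vehicle-treated cultures.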

[12] = NCI Yeast Anticancer Drug Screen. Data for the mlh1 strain (AID 171);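 further: 0% = growth of vehicle-treated control cultures of the same strain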; conditions: S. cerevisiae mlh1 strain growth inhibition, hits give high values
How it was run: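 Growth of the mutant yeast strain after compound exposure, expressed as inhibition relative to vehicle-only controls.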

[13] = NCI Yeast Anticancer Drug Screen. Data for the sgs1 strain (AID 173);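 further: 0% = growth of vehicle-only control cultures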; conditions: S. cerevisiae sgs1 mutant, hits give high values
How it was run: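 Growth of a yeast strain bearing a defined genetic alteration is measured after compound treatment. Inhibition is expressed relative to vehicle-only controls.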

[14] = NCI Yeast Anticancer Drug Screen. Data for the mlh1 rad18 strain (AID 175); conditions: S. cerevisiae mlh1 rad18 strain growth inhibition, hits give high values
How it was run: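 Read-out is yeast growth inhibition, calculated against vehicle-only controls. The compound was applied to a strain engineered with DNA damage repair alterations.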

[15] = NCI Yeast Anticancer Drug Screen. Data for the rad18 strain (AID 177); conditions: S. cerevisiae rad18 mutant growth inhibition, hits give high values
How it was run: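 Growth of the mutant yeast strain after compound exposure, normalised to vehicle-only cultures.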

[16] = NCI Yeast Anticancer Drug Screen. Data for the wt1 strain (AID 149);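 further: 0% = growth of vehicle-treated wt1 cultures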; conditions: S. cerevisiae wt1 strain (SPY 50644) growth inhibition, hits give high values
How it was run: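 Measured: growth of wt1 yeast under compound versus vehicle treatment, reported as inhibition.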

[17] = at 5.0 µM (retest, dose inferred, filed as 0.5)
[18] = at 50.0 µM (retest, dose inferred, filed as 5.0)

Measured: growth inhibition

CCCCN(CCCC)CCC(O)c1cc2c(Cl)cc(Cl)cc2c2cc(C(F)(F)F)ccc12 (stereo unspecified)
active: [1]; at 11.0 µM 99% | [1]; at 33.0 µM 98% | [1]; at 100.0 µM 96% | [2]; at 11.0 µM 80% | [2]; at 33.0 µM 98% | [2]; at 100.0 µM 93% | [3]; at 11.0 µM 99% | [3]; at 33.0 µM 99% | [3]; at 100.0 µM 97% | [4]; at 11.0 µM 98% | [4]; at 33.0 µM 98% | [4]; [18] 98% | [4]; at 50.0 µM 87.5% | [4]; at 100.0 µM 95% | [5]; at 11.0 µM 98% | [5]; at 33.0 µM 99% | [5]; [18] 98% | [5]; at 50.0 µM 89.7% | [5]; at 100.0 µM 96% | [6]; at 11.0 µM 98% | [6]; at 33.0 µM 99% | [6]; at 100.0 µM 96% | [7]; [18] 97% | [7]; at 50.0 µM 86.5% | [8]; at 11.0 µM 98% | [8]; at 33.0 µM 99% | [8]; at 100.0 µM 95% | [9]; [18] 96% | [9]; at 50.0 µM 85.5% | [10]; at 11.0 µM 97% | [10]; at 33.0 µM 99% | [10]; [18] 96% | [10]; at 50.0 µM 82.7% | [10]; at 100.0 µM 96% | [11]; at 11.0 µM 98% | [11]; at 33.0 µM 96% | [11]; at 100.0 µM 90% | [12]; at 11.0 µM 98% | [12]; at 33.0 µM 99% | [12]; at 100.0 µM 96% | [13]; at 11.0 µM 99% | [13]; at 33.0 µM 99% | [13]; at 100.0 µM 95% | [14]; [18] 97% | [14]; at 50.0 µM 82.8% | [15]; at 11.0 µM 98% | [15]; at 33.0 µM 99% | [15]; at 100.0 µM 94%
inactive: [1]; at 1.2 µM 1% | [1]; at 3.7 µM 11% | [2]; at 1.2 µM 8% | [2]; at 3.7 µM 19% | [3]; at 1.2 µM 27% | [3]; at 3.7 µM 30% | [4]; at 1.2 µM 24% | [4]; at 3.7 µM 16% | [4]; [17] 41% | [5]; at 1.2 µM 10% | [5]; at 3.7 µM 8% | [5]; [17] 53% | [6]; at 1.2 µM 23% | [6]; at 3.7 µM 20% | [7]; [17] 56% | [8]; at 1.2 µM 22% | [8]; at 3.7 µM 20% | [9]; [17] 67% | [10]; at 1.2 µM 10% | [10]; at 3.7 µM 3% | [10]; [17] -17% | [11]; at 1.2 µM -46% | [11]; at 3.7 µM 18% | [12]; at 1.2 µM 14% | [12]; at 3.7 µM 23% | [13]; at 1.2 µM 18% | [13]; at 3.7 µM 18% | [14]; [17] 62% | [15]; at 1.2 µM 26% | [15]; at 3.7 µM 29%

NC1=NNC2(C(N)=N1)c1ccccc1-c1ccccc12
inactive: [16]; at 1.2 µM 4% | [16]; at 3.7 µM 3% | [16]; at 11.0 µM -4% | [16]; at 33.0 µM 12% | [2]; at 1.2 µM 3% | [2]; at 3.7 µM 7% | [2]; at 11.0 µM 2% | [2]; at 33.0 µM 44% | [3]; at 1.2 µM 12% | [3]; at 3.7 µM 6% | [3]; at 11.0 µM 3% | [3]; at 33.0 µM 30% | [4]; at 1.2 µM -7% | [4]; at 3.7 µM -12% | [4]; [17] -32% | [4]; at 11.0 µM -9% | [4]; at 33.0 µM 32% | [5]; at 1.2 µM 11% | [5]; at 3.7 µM 12% | [5]; [17] -1% | [5]; at 11.0 µM 11% | [5]; at 33.0 µM 29% | [5]; [18] 18% | [6]; at 1.2 µM -18% | [6]; at 3.7 µM -22% | [6]; at 11.0 µM -25% | [6]; at 33.0 µM 1% | [7]; [17] -9% | [7]; [18] 43% | [7]; at 50.0 µM 64.5% | [9]; [17] 3% | [9]; [18] 57% | [10]; at 1.2 µM 26% | [10]; at 3.7 µM 25% | [10]; [17] -27% | [10]; at 11.0 µM 26% | [10]; at 33.0 µM 38% | [10]; [18] 54% | [10]; at 50.0 µM 45.1% | [11]; at 1.2 µM -10% | [11]; at 3.7 µM -16% | [11]; at 11.0 µM -18% | [11]; at 33.0 µM -2% | [12]; at 1.2 µM 10% | [12]; at 3.7 µM -2% | [12]; at 11.0 µM 3% | [12]; at 33.0 µM 53% | [13]; at 1.2 µM 12% | [13]; at 3.7 µM 17% | [13]; at 11.0 µM 11% | [13]; at 33.0 µM 33% | [14]; [17] -25% | [15]; at 1.2 µM -4% | [15]; at 3.7 µM -5% | [15]; at 11.0 µM -17% | [15]; at 33.0 µM 18%
active: [16]; at 100.0 µM 97% | [2]; at 100.0 µM 76% | [3]; at 100.0 µM 98% | [4]; [18] 93% | [4]; at 50.0 µM 86.2% | [4]; at 100.0 µM 94% | [5]; at 50.0 µM 71.9% | [5]; at 100.0 µM 96% | [6]; at 100.0 µM 97% | [9]; at 50.0 µM 81% | [10]; at 100.0 µM 97% | [11]; at 100.0 µM 97% | [12]; at 100.0 µM 97% | [13]; at 100.0 µM 97% | [14]; [18] 81% | [14]; at 50.0 µM 79.3% | [15]; at 100.0 µM 97%
